Test results from PubChem BioAssay (Tox21).
Values joined by “and” are separate entries in the source; they are usually repeats but may differ in a detail not shown here. Equal values may be shown once. Inconclusive results are not listed. Active and inactive are the calls of the source. Calls come from the whole dose curve; as a rule, active = well fitted inhibition curve with a large enough effect in the repeat runs; inconclusive = weak or mixed curves; inactive = no such curve, though single readings can be large or run the other way.

Molecular target: Cytochrome P450 1A2 (Homo sapiens) (UniProt P05177)
Assay: Cytochrome P450 Family 1 Subfamily A Member 2 (CYP1A2) small molecule antagonists: luciferase reporter qHTS assay (AID 1671199); note: nearly all actives have a fitted effect of over 50% in size
Conditions: P450-Glo CYP1A2 enzyme, luciferin luminescence, 1 h; series mostly up to 53 µM
Excerpt: National Center for Advancing Translational Sciences [NCATS]
U.S. Environmental Protection Agency [EPA]
National Institutes of Environmental Health Sciences [NIEHS]
National Toxicology Program [NTP]
U.S. Food and Drug Administration [FDA]
Cytochrome P450 (CYP) enzymes are membrane-bound hemeproteins that play a key role in metabolism of drugs and xenobiotics. Evaluation of the effect of chemicals on CYP isozymes is useful to minimize the adverse drug reactions and toxicities in drug development process. Tox21 chemicals were tested for their effect on CYP enzyme activities by using P450-Glo (TM) screening systems (Promega Corporation, Madison, WI). These systems provide a luminescent method containing proluciferin substrates and are converted to luciferin products by CYP isozymes. The luciferin products formed are detected with a luciferin detection reagent, and the amount of light produced is proportional to CYP activity. P450-Glo (TM) CYP1A2 screening system (Catalog. No. V9770) was used to detect the compounds that interfere in CYP1A2 activity. The positive control compound used for CYP1A2 assay is furafylline (Sigma-Aldrich, St. Louis, MO).
Tox21 Assay Protocol Summary:
Two ul of enzyme-substrate mix was dispensed into medium binding white/solid 1536-well plates (Greiner Bio-One North America Inc., Monroe, NC) using a BioRaptr Flying Reagent Dispenser (FRD, Beckman Coulter, Brea, CA). Compounds dissolved in DMSO and positive control (furafyllline) were transferred to the assay plates at 23 nl using a Pintool station (Wako, San Diego, CA). The assay plates were incubated at room temperature for 10 min. Then 2 ul of NADPH regeneration solution was added to each well of the assay plates using an FRD and incubated at room temperature for 1 h. The reaction was stopped by adding 4 ul of detection reagent using an FRD and after 20 min incubation at room temperature the luminescence signal was measured using a ViewLux plate reader (Perkin Elmer, Shelton, CT). Data were expressed as relative luminescence units.
Potency is the fitted concentration of half-maximal effect.

Sequence of Cytochrome P450 1A2 (Homo sapiens) (P05177 whole entry, looked up): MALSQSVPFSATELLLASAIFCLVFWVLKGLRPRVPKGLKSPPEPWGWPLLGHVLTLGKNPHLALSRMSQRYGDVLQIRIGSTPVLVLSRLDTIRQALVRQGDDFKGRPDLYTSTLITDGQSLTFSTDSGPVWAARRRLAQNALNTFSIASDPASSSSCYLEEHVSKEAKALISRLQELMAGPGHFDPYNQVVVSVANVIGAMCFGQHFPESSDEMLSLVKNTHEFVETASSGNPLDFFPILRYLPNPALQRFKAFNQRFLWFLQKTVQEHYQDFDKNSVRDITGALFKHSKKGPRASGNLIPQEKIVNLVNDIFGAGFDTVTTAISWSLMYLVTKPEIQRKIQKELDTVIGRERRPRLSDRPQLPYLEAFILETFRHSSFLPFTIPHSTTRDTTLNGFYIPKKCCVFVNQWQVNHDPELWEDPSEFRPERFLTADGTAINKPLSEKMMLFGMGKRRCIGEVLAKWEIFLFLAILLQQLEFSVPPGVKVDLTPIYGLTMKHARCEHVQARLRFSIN

Compound | Potency
CCCCCCCCOC(=O)c1ccc(O)cc1 | 19.9 µM (active) and 12.6 µM (active)
NNC(=O)c1cccc(C(=O)NN)c1 | 10 µM (active)
O=C(Oc1ccccc1)c1ccccc1C(=O)Oc1ccccc1 | 5.64 µM (active)
CCCCCCCC[N+](CCCCCCCC)(CCCCCCCC)CCCCCCCC | 70.9 µM (active)
CCOC(=O)c1nc(C(Cl)(Cl)Cl)n(-c2ccc(Cl)cc2Cl)n1 | inactive
Cc1cc2c(cc1C(F)(F)F)N(C(=O)Nc1ccc(Oc3cccnc3C)nc1)CC2 | 72.1 µM (active)
CCN(Cc1cccnc1)C(=O)c1cccc(Cl)c1[C@]1(C)C(=O)N(Cc2ccc(OC)cc2OC)c2ccc(Cl)cc21 | inactive
c1ccc(CSCc2ccccc2)cc1 | 31.6 µM (active)
COc1cccc2c1C(=O)c1c(O)c3c(c(O)c1C2=O)C[C@@](O)(C(=O)CO)C[C@@H]3O[C@H]1C[C@H](N)[C@H](O[C@@H]2CCCCO2)[C@H](C)O1 | inactive
Nc1ccc2c3c(cccc13)-c1ccccc1-2 | 0.128 µM (active)
Oc1cccc(-c2c3nc(c(-c4cccc(O)c4)c4ccc([nH]4)c(-c4cccc(O)c4)c4nc(c(-c5cccc(O)c5)c5ccc2[nH]5)CC4)C=C3)c1 | inactive
O=C1C=CC(=O)N1c1ccc(Cc2ccc(N3C(=O)C=CC3=O)cc2)cc1 | 20 µM (active)
CCCCCCCCCCCCc1ccc(O)cc1 | 22.4 µM (active)
CCC(C)Nc1ccc(NC(C)CC)cc1 (stereo not given) | 40.7 µM (active)
C=CC(=O)OCC(CO)(COCC(COC(=O)C=C)(COC(=O)C=C)COC(=O)C=C)COC(=O)C=C | inactive
O=C(c1ccc(F)cc1)C1CCN(CCn2c(=O)[nH]c3ccccc3c2=O)CC1 | inactive
C=C(C)C(=O)OCC[N+](C)(C)C | 15.8 µM (active)
CC(C)n1nc(-c2cc3cc(O)ccc3[nH]2)c2c(N)ncnc21 | 3.63 µM (active)
Oc1ccc(N=Nc2ccccc2)cc1 | 16.1 µM (active)
Cc1nc(-c2ccc3c(c2)CCN(CCC2CCC(NC(=O)/C=C/c4ccc(F)cc4)CC2)CC3)no1 (stereo not given) | inactive

Compound | Potency
O=C1c2c(O)ccc(Nc3ccc(CCO)cc3)c2C(=O)c2c([N+](=O)[O-])ccc(O)c21 | 31.7 µM (active)
CCOc1nc2cccc(C(=O)OC(C)OC(=O)OC3CCCCC3)c2n1Cc1ccc(-c2ccccc2-c2nn[nH]n2)cc1 (stereo not given) | inactive
Oc1cc2ccccc2c2ccccc12 | 0.0502 µM (active)
CCCN(CCC)c1c([N+](=O)[O-])cc(C(F)(F)F)c(N)c1[N+](=O)[O-] | 2 µM (active)
C/C=C1/C(=O)C[C@H]2[C@@H]3CCC4=CC(=O)CC[C@]4(C)[C@H]3CC[C@]12C | 39.8 µM (active)
O=C(Nc1cccc([N+](=O)[O-])c1)c1cc2ccccc2cc1O | 3.56 µM (active)
CCc1oc2ccccc2c1C(=O)c1cc(Br)c(O)c(Br)c1 | inactive
COc1cc(-c2nc(NC(=O)c3cc4cc(C)cc(C)c4n3CC(=O)O)sc2CCC2CCCCC2)c(OC)cc1Cl | inactive
CCCCCCCCCCCC[N+](C)(C)CCCCCCCCCCCC | 71 µM (active)
CN(C/C=C/C#CC(C)(C)C)Cc1cccc2ccccc12 | 17.4 µM (active)
CCc1cc(Cc2cc(CC)cc(C(C)(C)C)c2O)c(O)c(C(C)(C)C)c1 | inactive
Cc1cc(N)c(S(=O)(=O)O)cc1Cl | inactive
CCCCCCCCCCCCCCCCCC[N+](C)(C)Cc1ccccc1 | 80.4 µM (active)
CCCCCOC(=O)CCCC | inactive
Cc1cc(C2CCCCC2)n(O)c(=O)c1 | inactive
CSc1ccc(/C=C2/C(C)=C(CC(=O)O)c3cc(F)ccc32)cc1 | 15.5 µM (active)
COc1c(C)c2c(c(O)c1C/C=C(\C)CCC(=O)O)C(=O)OC2 | inactive
CCCCCCCCCCCCCCCS(=O)(=O)Oc1ccccc1 | inactive
CCCCCCCC/C=C\CCCCCCCCOCCO | inactive
O=c1cccccc1O | inactive
